Experimental findings from PubChem BioAssay (EPA / NIEHS) are described below.

Calls of active or inactive are those of the source. Rule for the calls: active = hit-call score of the fitted dose curve at least 0.9, where 1 is the maximum; inconclusive = response in the unintended direction; inactive = score below 0.9.

Broadly, the AC50 is the concentration at which the activity in the assay is half-maximal.

Chain of Estrogen receptor (Homo sapiens) (P03372 whole entry, looked up): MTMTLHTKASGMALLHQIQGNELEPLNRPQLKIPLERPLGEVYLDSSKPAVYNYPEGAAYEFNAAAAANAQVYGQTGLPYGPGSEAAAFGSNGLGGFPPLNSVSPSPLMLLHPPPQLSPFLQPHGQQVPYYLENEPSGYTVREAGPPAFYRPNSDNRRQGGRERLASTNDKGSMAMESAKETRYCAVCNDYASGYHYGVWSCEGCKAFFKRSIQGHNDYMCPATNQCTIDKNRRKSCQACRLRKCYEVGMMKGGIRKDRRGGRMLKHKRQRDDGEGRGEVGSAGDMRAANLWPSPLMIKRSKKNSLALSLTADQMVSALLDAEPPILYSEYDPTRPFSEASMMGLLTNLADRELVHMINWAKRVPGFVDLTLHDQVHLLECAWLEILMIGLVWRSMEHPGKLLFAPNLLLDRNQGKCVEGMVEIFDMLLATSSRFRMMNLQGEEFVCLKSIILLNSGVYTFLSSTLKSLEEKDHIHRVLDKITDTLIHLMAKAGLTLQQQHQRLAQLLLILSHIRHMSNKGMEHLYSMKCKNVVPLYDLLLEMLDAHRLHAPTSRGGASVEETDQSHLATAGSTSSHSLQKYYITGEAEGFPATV

The assay has as its target Estrogen receptor (Homo sapiens) (UniProt P03372). Nature of the assay: OT_ERa_GFPERaERE_0120: Odyssey Thera (OT) 2-hour HeLa Transcription Induction Assay for Estrogen Receptor (AID 2283382). Here is the method: OT_ERa_GFPERaERE_0120 is a cell-based, single-readout assay that uses HeLa, a human cervix cell line, with measurements taken at 2 hours after chemical dosing in a 384-well plate.OT_ERa_GFPERaERE_0120 is one of one assay component(s) measured or calculated from the OT_ERa_GFPERaERE_0120 assay. It is designed to make measurements of fluorescent protein induction, a form of inducible reporter, as detected with optical microscopy: fluorescence microscopy signals by Microscopy technology.Data from the assay component OT_ERa_GFPERaERE_0120 was analyzed into 1 assay endpoint. This assay endpoint, OT_ERa_EREGFP_0120, was analyzed in the positive analysis fitting direction relative to DMSO as the negative control and baseline of activity. Using a type of inducible reporter, measures of receptor for gain-of-signal activity can be used to understand the reporter gene at the pathway-level as they relate to the gene ESR1. Furthermore, this assay endpoint can be referred to as a primary readout, because the performed assay has only produced 1 assay endpoint. To generalize the intended target to other relatable targets, this assay endpoint is annotated to the nuclear receptor intended target family, where the subfamily is steroidal.
All assay endpoints are quantified using high content image analysis algorithms.
As to `NCc1cccc(CN)c1`, the compound was classed as inactive.

For `CN(C)CCOC(c1ccccc1)c1ccccc1`, the result was inactive.

For the compound `CCCCc1oc2ccccc2c1C(=O)c1cc(I)c(OCCN(CC)CC)c(I)c1`, the compound was classed as inactive.

In the case of `N=C(N)c1ccc(OCCCCCOc2ccc(C(=N)N)cc2)cc1`, the result was inactive.

Turning to `NCCN`, the compound was classed as inactive.

Consider `O=C(O)c1cccc(C(=O)O)n1`, for which the result was inactive.

For the compound `CCCCCCC(C)(C)C(=O)O`, the compound was called inactive.

In the case of `Cc1cc(C(=C2C=CC(=Nc3ccc(S(=O)(=O)O)cc3)C=C2)c2ccc(Nc3ccc(S(=O)(=O)O)cc3)cc2)cc(S(=O)(=O)O)c1N`, the compound was called inactive.

In the case of `CCCCc1ccc2ccccc2c1S(=O)(=O)O`, the compound was classed as inactive.

Consider `CCCCCC(C)OC(=O)COc1ccc(Cl)c2cccnc12` (centres undefined), for which the outcome was inactive.

Turning to `C=CC(C)(CCC=C(C)C)OC(C)=O` (centres undefined), the result was inactive.

Take `Cc1cc(Cc2cc(C)cc(C(C)(C)C)c2O)c(O)c(C(C)(C)C)c1`: the compound was called inactive.

As for `CCc1ccccc1O`, the call was inactive.

As for `CCCCCCCCCC=CCC1CC(=O)OC1=O` (centres undefined), the compound was called inactive.

On to `CCCCCCc1ccc(N)cc1`, for which the compound was classed as inactive.

As for `CN(Cc1cnc2nc(N)nc(N)c2n1)c1ccc(C(=O)N[C@@H](CCC(=O)O)C(=O)O)cc1`, the result was inactive.

Turning to `COc1cc([N+](=O)[O-])ccc1N`, the compound was called inactive.

Consider `CCCCCCCCCCCCOC(=O)c1cc(O)c(O)c(O)c1`, for which the AC50 was 84.1 µM (active).

`NC(=NCCCCCCN=C(N)/N=C(\N)Nc1ccc(Cl)cc1)/N=C(\N)Nc1ccc(Cl)cc1`: the AC50 was 28.6 µM (active).
